{"source": "ChEMBL document CHEMBL3433997", "about": "“St. Jude Leishmania screening dataset” (2016)"}
{"target": "Solute carrier family 2, facilitated glucose transporter member 1 (Homo sapiens) (UniProt P11166)", "sequence (P11166 whole entry)": "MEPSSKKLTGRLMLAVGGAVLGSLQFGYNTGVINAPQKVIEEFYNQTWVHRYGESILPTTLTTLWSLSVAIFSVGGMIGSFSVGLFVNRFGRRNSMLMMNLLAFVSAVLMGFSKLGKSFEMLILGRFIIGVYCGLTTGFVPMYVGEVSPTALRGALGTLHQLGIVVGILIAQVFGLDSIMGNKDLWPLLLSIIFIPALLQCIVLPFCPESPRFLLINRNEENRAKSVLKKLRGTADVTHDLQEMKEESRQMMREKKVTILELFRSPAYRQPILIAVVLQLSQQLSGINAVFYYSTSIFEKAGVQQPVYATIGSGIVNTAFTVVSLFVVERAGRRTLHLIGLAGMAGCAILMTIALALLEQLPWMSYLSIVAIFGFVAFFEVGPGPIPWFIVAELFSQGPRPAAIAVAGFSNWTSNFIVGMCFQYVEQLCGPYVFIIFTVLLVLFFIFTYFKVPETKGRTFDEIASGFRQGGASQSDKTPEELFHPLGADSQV", "assay": "ST_JUDE_LEISH: Cytotoxicity at 2uM final concentration against transgenic Leishmania Mexicana promastigotes LmGLUT1 that are glucose transport deficient and complemented with the human glucose transporter GLUT1. Activity is measured by DNA content using SYBR green in vitro", "format": "functional", "units": {"inhibition": "%"}}
{"smiles": "O=C(NCc1cccc(C(F)(F)F)c1)C(c1cc2ccccc2o1)N1CCN(C(c2ccccc2)c2ccccc2)CC1", "note": "(stereo not given)", "inhibition": 1.37}
{"smiles": "CCc1cc(N2CCN(c3ccccc3F)CC2)nc(SCc2ccc(C(=O)NC3CC3)o2)n1", "inhibition": 2.82}
{"smiles": "CCN(CCCN1CCCCC1)c1cc(C)nc(Nc2cc(C)ccc2C)n1", "inhibition": -1.92}
{"smiles": "Cn1nc(C(F)(F)F)c(-c2ccc(F)cc2)c1NC(=O)Nc1ccc(F)cc1", "inhibition": 3.38}
{"smiles": "COc1ccc2c(c1)S(=O)(=O)N=C(N1CCCC1c1ccc(Cl)c(Cl)c1)N2C", "note": "(stereo not given)", "inhibition": -1.4}
{"smiles": "O=C(CSc1nc2ccccc2c(=O)n1CC1CCCO1)Nc1cc(C(F)(F)F)ccc1Cl", "note": "(stereo not given)", "inhibition": 9.97}
{"smiles": "CCC[C@@H]([C@@H](CC(C)C)C(=O)N[C@@H](CCCNc1nccc(C(F)(F)F)n1)C(=O)Nc1nccs1)N(O)C=O", "inhibition": 3.82}
{"smiles": "Cc1n[nH]c(C)c1C1CCN(CC2CCC(NC(=O)/C=C/c3ccc(Cl)c(Cl)c3)CC2)CC1", "note": "(stereo not given)", "inhibition": 4.43}
{"smiles": "O=C(C=Cc1ccc(Cl)c(Cl)c1)NCCCCCN1CCC(CCNC(=O)c2sc3ccccc3c2Cl)CC1", "inhibition": 11.5}
{"smiles": "CN1CCCN(Cc2ccc(-c3cccc(NC(=O)c4cccc(Cl)c4)c3)cc2)CC1", "inhibition": 16.5}
{"smiles": "Cc1cc(NC(=O)Nc2ccc3ccn(C)c3c2)c2ccccc2n1", "inhibition": 13}
{"smiles": "COc1ccc2nccc([C@@H](O)CN3CCC(NCCOc4ccc(F)cc4F)CC3)c2c1", "inhibition": 7.55}
{"smiles": "CC(C)Sc1ccc(Cl)cc1CON1C(=N)N=C(N)NC1(C)C", "inhibition": 2.72}
{"smiles": "COc1cc(Cc2cnc(N)nc2N)cc(OCCCC(=O)O)c1OC", "inhibition": 2.98}
{"smiles": "Cc1ccoc1C(=O)Nc1cccc(-c2cccc(-c3nc4cc(C(F)(F)F)ccc4[nH]3)c2)c1", "inhibition": 3.75}
{"smiles": "Cc1cc(N2CCCC2)nc(Nc2ccc(NC(=O)C(C)Oc3ccccc3)cc2)n1", "note": "(stereo not given)", "inhibition": 10.6}
{"smiles": "COc1ccccc1CNC(=O)c1ccc(N2CCN(c3ccncc3)CC2)cn1", "inhibition": 7.32}
{"smiles": "c1ccc2[nH]c(-c3ccc(-c4ccc(CN5CCCCC5)cc4)cc3)nc2c1", "inhibition": 18.2}
{"smiles": "O=[N+]([O-])c1cccc(S(=O)(=O)N2CCN(CC(O)COc3ccc(-c4ccccc4)cc3)CC2)c1", "note": "(stereo not given)", "inhibition": 1.04}
{"smiles": "CC(C)(C)C1CCC(CC2=C(C(=O)O)c3ccccc3C2=O)CC1", "note": "(stereo not given)", "inhibition": 1.16}
{"smiles": "CCN(CC)CCN(Cc1ccc(-c2ccc(C(F)(F)F)cc2)cc1)C(=O)Cn1c(CCc2ccccc2F)nc(=O)c2ccccc21", "inhibition": 3.8}
{"smiles": "Cc1ccc(Nc2nc(C)cc(Nc3cccc(NS(C)(=O)=O)c3)n2)cc1", "inhibition": 11.5}
{"smiles": "O=C(O[C@@H]1CN[C@H](C#Cc2cc3ncnc(Nc4ccc5c(cnn5Cc5cccc(F)c5)c4)c3s2)C1)N1CCCC1", "inhibition": 1.37}
{"smiles": "OC(CN1CCN(C2CCCCC2)CC1)Cn1c2ccccc2c2cc(Br)ccc21", "note": "(stereo not given)", "inhibition": 1.23}
{"smiles": "CC(C)Nc1nc(NCCc2c[nH]cn2)nc(Nc2ccc(Oc3ccccc3)cc2)n1", "inhibition": 2.08}
{"smiles": "CC(C)c1cccc(C(NC(=O)[C@H]2Cc3ccccc3CN2C(=O)c2cccc(N3CCOCC3)c2)C2CCCC2)c1", "note": "(stereo not given in full)", "inhibition": 1}
{"smiles": "ON=C(c1nc2ccccc2[nH]1)c1nc2ccccc2[nH]1", "inhibition": -0.84}
{"smiles": "Cc1cccc2nc(-c3cccc(-c4cccc(NC(=O)Nc5cccc(C#N)c5)c4)c3)[nH]c12", "inhibition": 11.2}
{"smiles": "FC(F)(F)c1cccc(CNCC2CCN(Cc3ccc4c(c3)OCO4)CC2)c1", "inhibition": 9.53}
{"smiles": "O=C(NCCCCN1CCC(c2ccc3c(c2OCCO)CCCC3)CC1)c1sc(-c2ccc(C(F)(F)F)cc2)nc1CO", "inhibition": 3.31}
{"smiles": "Cc1cc(N2CCCN(C)CC2)nc(Nc2ccc(Br)cc2)n1", "inhibition": 5.39}
{"smiles": "CC(C)(C)c1ccc(NC(=O)c2ccc(CN3CCCN(Cc4cccc(F)c4)CC3)cc2)cc1", "inhibition": 13.7}
{"smiles": "Cc1cc(OCC2CCN(c3ncc(C(=O)NC4CC4)cc3Cl)CC2)ccc1F", "inhibition": 1.62}
{"smiles": "Oc1ccc2[nH]cc(C3CCN(CCC(c4ccccc4)c4ccccc4)CC3)c2c1", "inhibition": 4.66}
{"smiles": "CC(C)c1ccc(Nc2nc(NCCc3c[nH]cn3)nc(NCc3ccccc3)n2)cc1", "inhibition": 1.58}
{"smiles": "CCc1ccc(C2CCN(CCCCNC(=O)c3ccc(NC(=O)c4ccc(Cl)cc4)cc3)CC2)c(OC(C)=O)c1", "inhibition": 3.29}
{"smiles": "CCOc1ccc2c(=NN=Cc3cccc(F)c3)cc(C)[nH]c2c1", "inhibition": 6}
{"smiles": "CCCN1CCc2c(sc3nc(SCC(=O)Nc4ccc(C)cc4)n(-c4ccc(C)cc4)c(=O)c23)C1", "inhibition": 6.06}
{"smiles": "CN(C)c1ccc(CN2CCC(NC(=O)c3ccc(-c4cccc(Cl)c4)s3)CC2)cc1", "inhibition": 0.72}
{"smiles": "c1ccc2c(C3CCN(CCCCOc4ccc5c(c4)CCN(CC4CC4)CC5)CC3)c[nH]c2c1", "inhibition": 70.5}
